Drawing on PubChem BioAssay, this text covers composite z-score and z-score for 22 compounds.

Activity calls are given as the source filed them. Unless noted, the rule behind the calls is not given here.

The test system of assay [1] is XIP peptide (Xip251-270) binding. As to the kind of experiment: XIP fragment 251-270 binding compounds – biochemical, small-molecule microarray, fluorescence 635/667 nm, 0.1 µg/mL protein, primary screen (AID 1182). The conditions noted are these: fluorescent protein binding, 635 nm, higher = more signal, called active from +8 up or from −8 down.
Assay [2] deals with XIP peptide (Xip251-270). Kind of assay: compounds binding XIP fragment 251-270 – biochemical, small-molecule microarray, fluorescence 635/667 nm, 0.5 µg/mL protein, primary screen (AID 1183). The following applies: fluorescence 635 nm, higher = more signal.
Assay [3] is described as follows: blood-stage malaria parasite viability loss – strain 3D7, DAPI fluorescence, 100 nL, primary screen (AID 1184).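 Note: parasites grown inside human red blood cells in medium with human serum.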 The following applies: P. falciparum 3D7 growth, 3 d, higher = more signal.
In assay [4] the target is Homeobox protein Hox-A13 (Mus musculus) (UniProt Q62424). As to the kind of experiment: disruptors of Hoxa13 oligonucleotide interaction – biochemical, fluorescence polarization, labeled oligonucleotide, primary screen (AID 1185). The conditions noted are these: Hoxa13:DNA binding, 15 min, higher = more signal, called active from +8 up or from −8 down. For orientation: Fluorescence polarisation rises when a labelled molecule tumbles more slowly, as on binding a larger partner.
Sequence of Homeobox protein Hox-A13 (Mus musculus) (Q62424 whole entry, looked up): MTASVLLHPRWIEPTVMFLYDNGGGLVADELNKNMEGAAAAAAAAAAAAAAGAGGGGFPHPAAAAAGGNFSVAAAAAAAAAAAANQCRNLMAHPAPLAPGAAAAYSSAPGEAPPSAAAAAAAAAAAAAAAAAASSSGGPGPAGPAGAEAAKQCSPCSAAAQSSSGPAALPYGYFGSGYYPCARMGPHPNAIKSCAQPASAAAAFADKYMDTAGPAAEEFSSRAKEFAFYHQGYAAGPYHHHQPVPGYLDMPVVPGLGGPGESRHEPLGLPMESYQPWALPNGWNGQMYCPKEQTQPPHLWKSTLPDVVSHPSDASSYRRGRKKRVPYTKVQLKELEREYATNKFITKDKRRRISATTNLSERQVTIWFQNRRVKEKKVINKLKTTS

The nature of assay [5]: blockers of DNA damage checkpoint Chk1 activation – imaging, HeLa, hydroxyurea, phospho-Chk1 antibody, percent positive cells, primary screen (AID 1186). The conditions noted are these: hydroxyurea-induced phospho-Chk1 immunofluorescence imaging, higher = more signal.
Assay [6] is described as follows: blockers of DNA damage checkpoint Chk1 activation – imaging, HeLa, hydroxyurea, phospho-Chk1 nuclear intensity, primary screen (AID 1187). The following applies: hydroxyurea-induced phospho-Chk1 immunofluorescence imaging, higher = more signal.

On to `Cc1c(NC(=O)/C(C#N)=C/c2ccc(Cl)cc2)c(=O)n(-c2ccccc2)n1C`, for which the figures for the composite z-score in assay [1] and in assay [2] were 0.773 (inactive) and 0.876, respectively. In addition, the z-score was 0.468 in assay [3], -3.94 (inactive) in assay [4], -0.0496 (inactive) in assay [5] and -0.246 (inactive) in assay [6].
With `CC(C)CNC(=O)[C@@H]1c2ccccc2C(=O)N(Cc2ccccc2Cl)[C@H]1c1ccc(CO)cc1`, the composite z-score is 0.0394 (inactive) in assay [1] and 0.8 in assay [2]. The z-score in assay [3] is 0.134; in assay [4], -1.47 (inactive); in assay [5], 0.0107 (inactive); in assay [6], 0.499 (inactive).
Consider `COCCOC(=O)N1C(=O)[C@@]2(c3cc(C#CCC(C(=O)OC)C(=O)OC)ccc31)[C@H](C(=O)N1CCCCCCC1)[C@H]1C(=O)O[C@H](c3ccccc3)[C@H](c3ccccc3)N1[C@@H]2c1ccccc1OCCO`, for which the composite z-score in assay [1] was 2.48 (inactive); in assay [2] it was 0.483. Moreover, the z-score in assay [3] was -2.4; in assay [4], 4.77 (inactive); in assay [5], 0.122 (inactive); in assay [6], 0.0392 (inactive).
As to `CC(C)C[C@H]1NC(=O)[C@@H](C)NC(=O)[C@@]23C(=O)N[C@@H](Cc4ccccc4)C2[C@H](C)[C@@]2(C)O[C@H]2C3/C=C/C/C=C\CNC1=O` (some centres not stated), the composite z-score in assay [1] was 1.06 (inactive); in assay [2], 0.679. Besides, the z-score was 0.234 in assay [3], -6.94 (inactive) in assay [4], 0.255 (inactive) in assay [5] and 0.0218 (inactive) in assay [6].
For `CN(C)C(=O)[C@]1(Cc2ccccc2)N=C(c2ccc(OCCCO)cc2)O[C@@H]1c1ccccc1`, the figures for the composite z-score in assay [1] and in assay [2] were 0.895 (inactive) and 0.851, respectively. In addition, the z-score in assay [3] was -2.38; in assay [4] it was -6.32 (inactive); in assay [5] it was -0.752 (inactive); in assay [6] it was -0.755 (inactive).
On to `C=C(COC)/C(=C/C[C@@H](OC(C)=O)c1ccccc1OCCO)c1cc(C(=O)OC)ccc1OC`, for which the composite z-score in assay [1] was -0.0801 (inactive); in assay [2], 0.587. The z-score was -2.76 in assay [3], -4.47 (inactive) in assay [4], -0.503 (inactive) in assay [5] and 0.169 (inactive) in assay [6].
For the compound `COCCOC(=O)N1C(=O)[C@@]2(c3cc(C#CC4=CCCCC4)ccc31)[C@H](C(=O)N1CCN(c3ncccn3)CC1)[C@H]1C(=O)O[C@H](c3ccccc3)[C@H](c3ccccc3)N1[C@@H]2c1ccccc1OCCO`, the composite z-score is 0.506 (inactive) in assay [1] and 0.59 in assay [2]. Besides, the z-score in assay [3] was -2.32; in assay [4] it was 2.82 (inactive); in assay [5], -0.274 (inactive); in assay [6], -0.475 (inactive).
Turning to `COc1ccc(NN2C(C(O)c3cc(C(F)(F)F)cc(C(F)(F)F)c3)C=CC3C(=O)N(C4CCCCC4)C(=O)C32)cc1` (configuration not stated), the values for the composite z-score in assay [1] and in assay [2] were 0.0376 (inactive) and 0.752, respectively. The z-score was -0.5 in assay [3], -3.31 (inactive) in assay [4], -1.14 (inactive) in assay [5] and -2.01 (inactive) in assay [6].
With `CCOC(=O)C[C@H]1[C@H](OC(=O)c2ccc(-c3ccccc3)cc2)[C@@H](NC(=O)CC(C)C)c2cc(OCCCO)ccc2N1C(=O)Cc1ccc(OC)cc1`, the composite z-score in assay [1] is 0.364 (inactive); in assay [2] it was -0.0598. Moreover, the z-score in assay [3] is -0.0881; in assay [4] it was -2.68 (inactive); in assay [5] it was 0.568 (inactive); in assay [6] it was 0.254 (inactive).
With `NCCCC[C@@H]1NC(=O)[C@H]2C[C@@H](C(=O)O)[C@@H](c3cccc(OCCO)c3)N2C1=O`, the composite z-score in assay [1] is 0.505 (inactive); in assay [2], 0.86. The z-score is -0.0736 in assay [3], 6.28 (inactive) in assay [4], 0.0547 (inactive) in assay [5] and -0.62 (inactive) in assay [6].
For the compound `COc1ccc(CC[C@H](O)c2cccc(OCC(=O)OC(C)(C)C)c2)cc1`, the composite z-score is 0.809 (inactive) in assay [1] and 0.662 in assay [2]. Further, the z-score was -1.03 in assay [3], -5.52 (inactive) in assay [4], -0.0884 (inactive) in assay [5] and 0.27 (inactive) in assay [6].
As to `[N-]=[N+]=NCc1ccccc1C[C@]1(C(=O)N2CCCCC2)N=C(c2ccc(OCCCO)cc2)O[C@H]1c1ccccc1`, the figures for the composite z-score in assay [1] and in assay [2] were 0.404 (inactive) and 0.779, respectively. For the same compound, the z-score was -2.34 in assay [3], -4.35 (inactive) in assay [4], -0.527 (inactive) in assay [5] and -0.286 (inactive) in assay [6].
For the compound `CCCCCN1CC=CC23O[C@@H]4C=CCOC(=O)[C@@H]4[C@H]2C(=O)N(CCCCCO)[C@@H]3C1=O` (some centres not stated), the composite z-score is 0.213 (inactive) in assay [1] and -0.228 in assay [2]. Further, the z-score in assay [3] was -0.423; in assay [4] it was -3.88 (inactive); in assay [5] it was -0.845 (inactive); in assay [6], -0.498 (inactive).
On to `O=C1C2C=CC(C(O)c3cccc(O)c3)N(Nc3ccccc3F)C2C(=O)N1c1ccccc1` (configuration not stated), for which the composite z-score in assay [1] is 1.62 (inactive); in assay [2], 0.632. Further, the z-score in assay [3] was -1.33; in assay [4], -3.57 (inactive); in assay [5], -0.388 (inactive); in assay [6], -1.33 (inactive).
As for `C=CCC(OC(C)=O)[C@@H]1[C@@H](N(Cc2cc3ccccc3o2)C(=O)c2ccc(-c3ccccc3)cc2)c2cc(OCCCO)ccc2N1C(=O)c1ccc2ccccc2n1` (some centres not stated), the composite z-score in assay [1] was -0.341 (inactive); in assay [2], -0.317. The z-score in assay [3] is -1.49; in assay [4] it was -1.34 (inactive); in assay [5], -0.203 (inactive); in assay [6], -0.103 (inactive).
Take `CC(C)CNC(=O)[C@@H]1c2ccccc2C(=O)N(Cc2ccccc2)[C@H]1c1ccc(CO)cc1`: the composite z-score in assay [1] was 0.906 (inactive); in assay [2], 0.0309. Besides, the z-score in assay [3] is -0.172; in assay [4] it was -1.68 (inactive); in assay [5], 0.212 (inactive); in assay [6] it was -0.161 (inactive).
For the compound `C=CCC(OC(C)=O)[C@@H]1[C@@H](N(Cc2ccc(-c3cccc(C(F)(F)F)c3)o2)C(=O)c2cccc3ccccc23)c2cc(OCCCO)ccc2N1C(=O)c1ccc2ccccc2c1` (some centres not stated), the composite z-score was 0.184 (inactive) in assay [1] and -0.563 in assay [2]. Further, the z-score in assay [3] was -2.73; in assay [4], -2.32 (inactive); in assay [5], -0.675 (inactive); in assay [6], -0.36 (inactive).
Take `CCOC(=O)C[C@H]1[C@H](OC(=O)c2ccc(C(=O)c3ccccc3)cc2)[C@@H](NC(=O)c2ccc3ccccc3c2)c2cc(OCCCO)ccc2N1C(=O)c1ccc2ccccc2n1`: the composite z-score in assay [1] was 0.27 (inactive); in assay [2], 0.197. The z-score is -2.68 in assay [3], -1.96 (inactive) in assay [4], -0.318 (inactive) in assay [5] and 0.25 (inactive) in assay [6].
On to `CO[C@H]1O[C@H](CO)[C@@H](OC(=O)Nc2ccc3c(c2)OCO3)[C@@H]2OC(=O)[C@@H](Cc3ccccc3)C/C=C/C[C@H](Cc3ccccc3)C(=O)O[C@@H]12`, for which the composite z-score in assay [1] is 0.462 (inactive); in assay [2], 0.692. Further, the z-score in assay [3] was -0.967; in assay [4] it was -8.19 (active); in assay [5], -0.508 (inactive); in assay [6], -0.215 (inactive).
As to `NCCCC[C@@H]1NC(=O)[C@H]2C[C@@H](C(=O)NCc3ccc(F)cc3)[C@@H](c3ccc(O)cc3)N2C1=O`, the composite z-score is 2.07 (inactive) in assay [1] and 0.563 in assay [2]. The z-score in assay [3] is 0.338; in assay [4] it was -4.42 (inactive); in assay [5], -0.52 (inactive); in assay [6], -0.367 (inactive).
Consider `COCCCNC(=O)[C@@H]1c2ccccc2C(=O)N(Cc2cc(C(F)(F)F)cc(C(F)(F)F)c2)[C@H]1c1ccc(CO)cc1`, for which the composite z-score is -0.313 (inactive) in assay [1] and -0.903 in assay [2]. Also, the z-score in assay [3] was -1.14; in assay [4] it was -3.22 (inactive); in assay [5] it was -0.334 (inactive); in assay [6], -0.768 (inactive).
As for `Cc1ccc(S[C@]2(C(=O)NCCCN(C)C)CC(=O)N(Cc3ccccc3Cl)[C@@H]2c2ccc(CO)cc2I)cc1`, the composite z-score was 0.0919 (inactive) in assay [1] and 0.856 in assay [2]. The z-score is -0.344 in assay [3], -1.48 (inactive) in assay [4], -0.0214 (inactive) in assay [5] and 0.0301 (inactive) in assay [6].
